In PubChem BioAssay:
Calls of active or inactive are those of the source.

Assay: S. cerevisiae RM11-1a growth modifiers, primary screen, strain RM11-1a, OD600, basal, 24 h (AID 1177);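 also: cultures grown under basal conditions with no added stressor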
Details: OD600, 24 h, higher = more signal, called active from +8 up or from −8 down
Also: test concentration not given here.

z-score, inactive:
NC(=O)[C@@H]1[C@H]2C(=O)O[C@H](c3ccccc3)[C@H](c3ccccc3)N2[C@H](c2ccc(O)cc2)[C@@]12C(=O)Nc1ccc(C#CC3=CCCCC3)cc12 2.07
COCCCNC(=O)[C@]1(Cc2ccccc2)N=C(c2ccc(OCCCO)cc2)O[C@@H]1c1ccccc1CN=[N+]=[N-] 0.0435
CC(C)(C)OC(=O)CC[C@]1(C(N)=O)N=C(c2ccc(OCCCO)cc2)O[C@H]1c1ccccc1 0.663
O=C1C2C=CC(C(O)C=Cc3ccc([N+](=O)[O-])cc3)N(Nc3ccccc3F)C2C(=O)N1c1ccccc1 (stereo not drawn) 1.6
C=C(CCCC)/C(=C/C[C@@H](OC(C)=O)c1ccccc1OCCO)c1cc(C(=O)OC)ccc1OC 0.724
O=C1C2C=CC(C(O)c3ccc(F)cc3)N(Nc3ccc([N+](=O)[O-])cc3)C2C(=O)N1c1ccccc1 (stereo not drawn) -0.228
CC(=O)NCCCC[C@@H]1NC(=O)[C@H]2C[C@@H](C(=O)O)[C@@H](c3ccc(O)cc3)N2C1=O 3.29
COc1ccc([Si](C)(C)[C@H]2[C@H](CCn3cc([C@H](O)c4ccccc4)nn3)O[C@@]3(C(=O)N(C)c4ccccc43)[C@@H]2C)cc1 1.01

Assay: E. coli acrAB mutant growth effects, primary screen, E. coli filamentation inducers, strain DRC39, OD650, 24 h (AID 1178);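 also: growth measured as culture turbidity by optical density at 650 nm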
Details: higher = more signal, called active from +8 up or from −8 down

z-score, inactive:
[N-]=[N+]=Nc1ccccc1[C@H]1OC(c2ccc(OCCCO)cc2)=N[C@@]1(Cc1ccccc1)C(=O)N1CCOCC1 0.226
CN1C(=O)C2C=CC(C(O)c3ccccc3)N(N3CCCCC3)C2C1=O (stereo not drawn) -1.32
C=CCC(OC(C)=O)[C@@H]1[C@@H](N(Cc2ccc(-c3ccccc3)cc2)C(=O)Cc2ccc(F)cc2)c2cc(OCCCO)ccc2N1C(=O)c1ccc2ccccc2c1 (stereo partly drawn) -0.794
COc1cc(CO)cc(I)c1O[C@H]1C=C(C(=O)NCCO)C[C@@H](N(C(=O)c2cc3ccccc3oc2=O)C2CCCCCC2)[C@@H]1O 2.12
CCCNC(=O)[C@@]1(Sc2ccc(C)cc2)CC(=O)N(Cc2ccccc2C(F)(F)F)[C@@H]1c1ccc(CO)cc1I 0.044
NC(=O)[C@@H]1[C@H]2C(=O)O[C@H](c3ccccc3)[C@H](c3ccccc3)N2[C@H](c2ccc(OCCO)cc2)[C@@]12C(=O)Nc1ccc(C#CC3=CCCCC3)cc12 -0.0159
COCCCNC(=O)[C@@]1(Cc2ccccc2)N=C(c2ccc(OCCCO)cc2)O[C@H]1c1ccccc1CN=[N+]=[N-] 0.0347
Cc1ccc(C2C3C(=O)CC4C(=O)N(c5ccccc5)C(=O)C4C3CN2S(=O)(=O)c2ccc(C)cc2)cc1 (stereo not drawn) -0.478
O=C(NC1CC1)[C@@H]1c2ccccc2C(=O)N(Cc2cc(F)cc(C(F)(F)F)c2)[C@H]1c1ccc(CO)cc1 0.678
COc1cc2c(cc1O)C(c1cccs1)N(Cc1cccc(OC(F)(F)F)c1)CC2 (stereo not drawn) -0.0378
CCOC(=O)C1=CC[C@@H](c2ccccc2)N(S(=O)(=O)c2ccc(C)cc2)[C@H]1c1ccc(CC)cc1 -0.692
CN1CCC(CCCO)=CC1c1cccs1 (stereo not drawn) 0.212
CCCCCN1CC=CC23O[C@@H]4C=CCOC(=O)[C@@H]4[C@H]2C(=O)N(C(C)CO)[C@@H]3C1=O (stereo partly drawn) -0.232
Cc1ccc(S[C@]2(C(=O)NCC(C)C)CC(=O)N(Cc3cc(C(F)(F)F)cc(C(F)(F)F)c3)[C@@H]2c2ccc(CO)cc2)cc1 -0.995
CC1CC/C=C\[C@H]2OC34C=CCN(Cn5nnc6ccccc65)C(=O)[C@H]3N(CCCCCO)C(=O)[C@@H]4C2C(=O)O1 (stereo partly drawn) 0.67
COc1ccc([Si](C)(C)[C@@H]2[C@@H](CCO)O[C@]3(C(=O)N(Cc4cccc(N5CCOC5=O)c4)c4ccccc43)[C@H]2C)cc1 1.4
CCCCN1CC=CC23O[C@@H]4C=CCCOC(=O)C4[C@H]2C(=O)N(CCCCCO)[C@@H]3C1=O (stereo partly drawn) 0.593
COc1ccc(CCNC(=O)[C@@]2(C)c3ccccc3C(=O)N(c3ccc(C)cn3)[C@H]2c2ccc(CO)cc2)cc1 0.0083
COC(=O)[C@@]1(Cc2ccc(OC)cc2)[C@H]2c3cc(C(=O)N4CCCC4)n(Cc4nc5ccccc5[nH]4)c3C[C@H]2CN1C(=O)c1ccccc1 -0.0181
[N-]=[N+]=NCc1ccccc1[C@@H]1OC(c2ccc(OCCCO)cc2)=N[C@]1(CCS(=O)(=O)c1ccccc1)C(=O)N1CCOCC1 2.84
CCOC(=O)C1=CC[C@H]2C(=O)N(c3ccccc3)C(=O)[C@@H]12 -0.809
COC(=O)[C@@]1(Cc2ccc(F)cc2)[C@H]2c3cc(C(=O)N(C)C)n(Cc4ccc(C)o4)c3C[C@H]2CN1C(=O)c1ccccc1 -0.359
OCCCC1=CC(C2CC2)N(Cc2cccc(OC(F)(F)F)c2)CC1 (stereo not drawn) 0.425
CCOc1cc(C(O)C2C=CC3C(=O)N(c4ccccc4)C(=O)C3N2Nc2ccc(C(C)C)cc2)ccc1O (stereo not drawn) -0.361
CO[C@H]1O[C@H](CO)[C@@H](OC(=O)Nc2ccccc2)[C@@H]2OC(=O)[C@@H](Cc3ccc4ccccc4c3)C/C=C/C[C@H](Cc3ccc4ccccc4c3)C(=O)O[C@@H]12 1.13
CCOC(=O)C[C@H]1[C@H](OC(=O)c2ccc(C(=O)c3ccccc3)cc2)[C@@H](NC(=O)Cc2ccc(OC)cc2)c2cc(OCCCO)ccc2N1C(=O)c1ccc2ccccc2n1 -0.572
C=CC[C@]1(C(=O)N2CCOCC2)N=C(c2ccc(OCCCO)cc2)O[C@H]1c1ccccc1N=[N+]=[N-] 1.31
NC(=O)[C@@H]1[C@H]2C(=O)O[C@H](c3ccccc3)[C@H](c3ccccc3)N2[C@H](c2ccc(O)cc2)[C@@]12C(=O)Nc1ccc(C#CC3=CCCCC3)cc12 -0.488
COCCCNC(=O)[C@]1(Cc2ccccc2)N=C(c2ccc(OCCCO)cc2)O[C@@H]1c1ccccc1CN=[N+]=[N-] 0.228
CC(C)(C)OC(=O)CC[C@]1(C(N)=O)N=C(c2ccc(OCCCO)cc2)O[C@H]1c1ccccc1 -0.218
O=C1C2C=CC(C(O)C=Cc3ccc([N+](=O)[O-])cc3)N(Nc3ccccc3F)C2C(=O)N1c1ccccc1 (stereo not drawn) -0.388
C=C(CCCC)/C(=C/C[C@@H](OC(C)=O)c1ccccc1OCCO)c1cc(C(=O)OC)ccc1OC 1.5
O=C1C2C=CC(C(O)c3ccc(F)cc3)N(Nc3ccc([N+](=O)[O-])cc3)C2C(=O)N1c1ccccc1 (stereo not drawn) -1.47
CC(=O)NCCCC[C@@H]1NC(=O)[C@H]2C[C@@H](C(=O)O)[C@@H](c3ccc(O)cc3)N2C1=O -1.91
COc1ccc([Si](C)(C)[C@H]2[C@H](CCn3cc([C@H](O)c4ccccc4)nn3)O[C@@]3(C(=O)N(C)c4ccccc43)[C@@H]2C)cc1 0.445
